Many of the other results were omitted from the sample, so the strongest signals are more common in it than they were.
Columns and labels:
Test in all cases: glycan array binding signal (z-score within array); higher = stronger binding
Conditions in all cases: glycan notation: IUPAC condensed, linker removed
[1] = target: GalNAc(b1-3)GlcNAc
Outline: (§1)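 Negative Z-scores can be read as non-binding. The Z-score is calculated within each array and then averaged across arrays of one protein sequence at different concentrations or buffers and across linkers. Arrays, 3228 in all, were curated from the Consortium for Functional Glycomics database and kept only where the protein sequence was available.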

[2] = target: GalNAc(b1-4)Gal(b1-4)Glc
Outline: as §1

[3] = target: GalNAc(b1-4)GlcNAc(b1-3)GalNAc(b1-4)GlcNAc
Outline: as §1

[4] = target: GalNAc3S(b1-4)GlcNAc
Outline: as §1

[5] = target: GlcNAc(b1-2)Man(a1-3)[GlcNAc(b1-2)Man(a1-6)]Man(b1-4)GlcNAc(b1-4)[Fuc(a1-6)]GlcNAc
Outline: as §1

[6] = target: GlcNAc(b1-2)Man(a1-3)[GlcNAc(b1-4)][GlcNAc(b1-2)Man(a1-6)]Man(b1-4)GlcNAc(b1-4)GlcNAc
Outline: as §1

[7] = target: GlcNAc(b1-2)[GlcNAc(b1-6)]Man(a1-6)[GlcNAc(b1-4)][GlcNAc(b1-2)Man(a1-3)]Man(b1-4)GlcNAc(b1-4)GlcNAc
Outline: as §1

[8] = target: GlcNAc(b1-3)Gal(b1-4)Glc
Outline: as §1

[9] = target: GlcNAc(b1-3)Gal(b1-4)GlcNAc(b1-3)Gal(b1-4)GlcNAc(b1-3)Gal(b1-4)GlcNAc(b1-3)Gal(b1-4)GlcNAc(b1-2)Man(a1-3)[GlcNAc(b1-3)Gal(b1-4)GlcNAc(b1-3)Gal(b1-4)GlcNAc(b1-3)Gal(b1-4)GlcNAc(b1-3)Gal(b1-4)GlcNAc(b1-2)Man(a1-6)]Man(b1-4)GlcNAc(b1-4)[Fuc(a1-6)]GlcNAc
Outline: as §1

[10] = target: GlcNAc(b1-3)Gal(b1-4)GlcNAc(b1-3)GalNAc
Outline: as §1

[11] = target: GlcNAc(b1-3)Gal(b1-4)GlcNAc(b1-6)[GlcNAc(b1-3)]Gal(b1-4)GlcNAc
Outline: as §1

[12] = target: GlcNAc(b1-3)[GlcNAc(b1-4)][GlcNAc(b1-6)]GlcNAc
Outline: as §1

[13] = target: GlcNAc(b1-4)GlcNAc(b1-4)GlcNAc(b1-4)GlcNAc(b1-4)GlcNAc
Outline: as §1

[14] = target: Kdn(a2-6)Gal(b1-4)GlcNAc
Outline: as §1

[15] = target: Man(a1-2)Man(a1-6)[Man(a1-3)]Man(a1-6)[Man(a1-2)Man(a1-2)Man(a1-3)]Man
Outline: as §1

[16] = target: Neu5Ac(a2-3)Gal(b1-4)GlcNAc(b1-2)[Neu5Ac(a2-3)Gal(b1-4)GlcNAc(b1-4)]Man(a1-3)[GlcNAc(b1-4)][Neu5Ac(a2-3)Gal(b1-4)GlcNAc(b1-2)[Neu5Ac(a2-3)Gal(b1-4)GlcNAc(b1-6)]Man(a1-6)]Man(b1-4)GlcNAc(b1-4)GlcNAc
Outline: as §1

[17] = target: Neu5Ac(a2-3)Gal(b1-4)[Fuc(a1-3)]GlcNAc(b1-3)Gal(b1-4)[Fuc(a1-3)]GlcNAc(b1-3)Gal(b1-4)[Fuc(a1-3)]GlcNAc
Outline: as §1

[18] = target: Neu5Ac(a2-3)GalNAc
Outline: as §1

[19] = target: Neu5Ac(a2-6)Gal(b1-4)GlcNAc(b1-2)Man(a1-3)[Gal(b1-4)GlcNAc(b1-2)Man(a1-6)]Man(b1-4)GlcNAc(b1-4)GlcNAc
Outline: as §1

[20] = target: Neu5Ac(a2-6)Gal(b1-4)GlcNAc(b1-2)Man(a1-6)Man(b1-4)GlcNAc(b1-4)GlcNAc
Outline: as §1

[21] = target: Neu5Ac(a2-6)Gal(b1-4)GlcNAc(b1-3)Gal(b1-4)GlcNAc(b1-6)[Gal(b1-3)]GalNAc
Outline: as §1

[22] = target: Neu5Ac(a2-6)Gal(b1-4)GlcNAc(b1-6)[Gal(b1-3)GlcNAc(b1-3)]Gal(b1-4)Glc
Outline: as §1

[23] = target: Neu5Ac(a2-6)Gal(b1-4)GlcNAc6S
Outline: as §1

[24] = target: Neu5Gc(a2-3)Gal(b1-3)[Fuc(a1-4)]GlcNAc
Outline: as §1

B1: pTFF2 (Sus scrofa), P01359 (protein)
chain: KPAACRCSRQDPKNRVNCGFPGITSDQCFTSGCCFDSQVPGVPWCFKPLPAQESEECVMEVSARKNCGYPGISPEDCAARNCCFSDTIPEVPWCFFPMSVEACHY
glycan array binding signal (z-score) [1]: 0.736
glycan array binding signal (z-score) [2]: 4.38
glycan array binding signal (z-score) [3]: -0.11
glycan array binding signal (z-score) [4]: 2.64
glycan array binding signal (z-score) [5]: -1.4
glycan array binding signal (z-score) [6]: 0.002
glycan array binding signal (z-score) [7]: 0.104
glycan array binding signal (z-score) [8]: -0.368
glycan array binding signal (z-score) [9]: 4.15
glycan array binding signal (z-score) [10]: 3.21
glycan array binding signal (z-score) [11]: -0.954
glycan array binding signal (z-score) [12]: 0.277
glycan array binding signal (z-score) [13]: -0.168
glycan array binding signal (z-score) [14]: 0.54
glycan array binding signal (z-score) [15]: 0.712
glycan array binding signal (z-score) [16]: 6.13
glycan array binding signal (z-score) [17]: -0.094
glycan array binding signal (z-score) [18]: 1.05
glycan array binding signal (z-score) [19]: 0.708
glycan array binding signal (z-score) [20]: 2.29
glycan array binding signal (z-score) [21]: -0.859
glycan array binding signal (z-score) [22]: -0.007
glycan array binding signal (z-score) [23]: -1.45
glycan array binding signal (z-score) [24]: 0.024
